The source of these data is PubChem BioAssay (EPA / NIEHS).

More than one record can exist for a structure, and the calls need not agree. Calls of active or inactive are those of the source. Rule for the calls: active = hit-call score of the fitted dose curve at least 0.9, where 1 is the maximum; inactive = score below 0.9.

The nature of the assay: CCTE_Shafer_MEA_dev_spike_duration_mean: CCTE's Neural Network Formation Assay for Mean Spike Duration, Shafer Lab (AID 2284051).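 For AC50: potency for a decrease in mean network spike duration versus DMSO.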 As to the method:
CCTE_Shafer_MEA_dev assay is conducted using Axion Biosystems 48 well microelectrode array (MEA) plates and Maestro recording system. Each well of the MEA plate contains a grid of 16 microelectrodes embedded in the culture surface. Electrically active cells, such as neurons, can be cultured over the electrodes, and electrical activity in these cells can be recorded extracellularly. The spontaneous firing of neurons is captured from each electrode on a microsecond timescale providing both temporally and spatially precise data. […] The CCTE_Shafer_MEA_dev assay uses primary cultures of rat cortical neurons. Recordings are made on days post-plating 5, 7, 9 and 12. As these cultures mature over time, neural networks develop functional activity and form cohesive networks in which electrical activity can be highly coordinated. CCTE_Shafer_MEA_dev_spike_duration_mean is 1 of 19 assay components of the CCTE_Shafer_MEA_dev assay. It measures the average duration of network spikes (temporally-clustered groups of action potential firing across multiple electrodes) during a recording in a microelectrode array (MEA) using Axion Biosystems Maestro 768 channel amplifier with the AxIS adaptive spike detector. To collapse across multiple recordings made on days post-plating 5, 7, 9 and 12, the trapezoidal area-under-the-curve of the component is calculated.Data from the assay component CCTE_Shafer_MEA_dev_spike_duration_mean was analyzed into 1 assay endpoint. This assay endpoint, CCTE_Shafer_MEA_dev_spike_duration_mean, was analyzed in the negative analysis fitting direction relative to DMSO as the negative control and baseline of activity. Using a type of functional reporter, gain or loss-of-signal activity can be used to understand electrical activity.
On the day prior to culture, each well was coated thoroughly with 150 uL of 0.05% polyethyleneimine (PEI, Sigma Cat P3143) in 50 mM HEPES (Sigma Cat H7523) at a pH of 8. The plate was incubated at 37C for one hour. PEI was rinsed out with 500 uL of sterile water three times. Plates were stored at 4C until the day of culture. This culture was plated at a seeding density of 1.5 x 10^5 cells/well on a 48-well MEA plate, prepared as described above. Cells were administered via a 25 uL media/laminin ([…]; Sigma Cat L2020-1MG) drop directly onto the microelectrode array, as adding the cells with the laminin results in better attachment than pre-coating with laminin. After 2 hours, an additional 475 uL of cortical media was added and the cells returned to the incubator. Exposure starts at day 0 of plating and is continued over twelve days of network development until the experiment is terminated. Cells are fed with fresh medium on DIV 5 and 9, following the recordings on those days. The entire volume of media in the well is exchanged and any vehicle or compound treatment is renewed. Complete details are found in OP-NHEERL/ISTD/SBB/TJS/2015-03-r0 (available on request, email shafer.tim@epa.gov). Measurement of the electrical activity is non-invasive, and recordings can be made from the same plate over multiple different days of the culture. In cortical neurons, this allows for the measurement of extracellular action potentials over the period during which networks form in the MEA plate.
The term AC50 denotes the concentration at which the activity in the assay is half-maximal. For the molecule `CCCc1cc(=O)[nH]c(=S)[nH]1`, the molecule was called inactive and the AC50 was 20.7 µM (active).

Consider `O=c1[nH]cc(F)c(=O)[nH]1`, for which the AC50 was 1.52 µM (active).

As to `C=CCc1ccc(O)c(OC)c1`, the result was inactive.

For the molecule `Cc1cc(=O)[nH]c(=S)[nH]1`, the result was inactive.

As for `C[Si]1(C)O[Si](C)(C)O[Si](C)(C)O[Si](C)(C)O1`, the call was inactive.

On to `CC(=O)Oc1ccccc1C(=O)O`, for which the outcome was inactive.

`OC[C@@H](O)[C@@H](O)[C@H](O)[C@H](O)CO`: the outcome was inactive.

`CC(C)c1ccc(C(=O)N=C(N)N)cc1S(C)(=O)=O`: the call was inactive.

As to `FC(F)(F)C(F)(F)C(F)(F)C(F)(F)C(F)(F)C(F)(F)CCI`, the molecule was classed as inactive.
